Results as given in PubChem BioAssay AID651756 (Johns Hopkins Ion Channel Center, 2012).
Entries with a potency or affinity are not part of this list. Values without a mark were called inactive.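 Rule for the calls: active = dose curve could be fitted and remaining uptake under 40% of control at 33.3 µM; inactive = the rest.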

Biological target: High affinity choline transporter 1 (Homo sapiens) (UniProt Q9GZV3)
Test: choline transporter CHT inhibition potency – cell-based, 3H-choline uptake, radioactive, HEK293 CHT LV-AA, orthogonal assay for CHT inhibitor project, dose response (AID 651756)
Details: HEK293 CHT cells, scintillation; series mostly up to 33.3 µM; remaining uptake, % of control: at the top concentration

Sequence of High affinity choline transporter 1 (Homo sapiens) (Q9GZV3 whole entry, looked up): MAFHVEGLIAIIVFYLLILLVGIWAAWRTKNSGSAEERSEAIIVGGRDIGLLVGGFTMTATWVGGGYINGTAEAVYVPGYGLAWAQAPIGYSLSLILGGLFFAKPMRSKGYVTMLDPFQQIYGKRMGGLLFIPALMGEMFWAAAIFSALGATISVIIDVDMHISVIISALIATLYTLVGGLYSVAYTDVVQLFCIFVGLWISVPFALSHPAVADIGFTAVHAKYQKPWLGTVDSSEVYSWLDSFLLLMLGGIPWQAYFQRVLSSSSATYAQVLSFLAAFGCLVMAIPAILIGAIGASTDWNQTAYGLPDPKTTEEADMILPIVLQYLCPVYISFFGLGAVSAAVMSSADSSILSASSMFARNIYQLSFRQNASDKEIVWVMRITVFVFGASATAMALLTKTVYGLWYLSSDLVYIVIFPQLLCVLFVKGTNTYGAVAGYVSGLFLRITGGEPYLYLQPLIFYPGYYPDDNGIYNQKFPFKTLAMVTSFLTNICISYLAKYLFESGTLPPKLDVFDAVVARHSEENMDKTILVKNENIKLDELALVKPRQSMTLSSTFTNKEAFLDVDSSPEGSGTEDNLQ

Row | SMILES | remaining uptake, % of control
1 | O=C(Nc1ccc(S(=O)(=O)Nc2ccccn2)cc1)c1ccc(C(F)(F)F)cc1 | 67.6
2 | Cc1ccc(C(=O)Nc2ccc(S(=O)(=O)Nc3ccccn3)cc2)c(C)c1 | 45.2
3 | O=C(Nc1ccc(S(=O)(=O)Nc2ccccn2)cc1)c1ccc(Cc2ccccc2)cc1 | 60.3
4 | O=C1c2cccc(Cl)c2C(=O)N1c1ccc(S(=O)(=O)Nc2ccccn2)cc1 | 84.3
5 | Cc1cccc(C(=O)Nc2ccc(S(=O)(=O)Nc3ccccn3)cc2)c1C | 82.9
6 | Cc1cc(F)ccc1C(=O)Nc1ccc(S(=O)(=O)Nc2ccccn2)cc1 | 38.5
7 | O=C(Nc1ccc(S(=O)(=O)Nc2ccccn2)cc1)c1ccc(Cl)cc1 | 71.4
8 | O=C1CC2(CCCCC2)C(=O)N1c1ccc(S(=O)(=O)Nc2ccccn2)cc1 | 68
9 | Cc1ccccc1C(=O)Nc1ccc(S(=O)(=O)Nc2ccccn2)cc1 | 62.2
10 | O=C(Nc1ccc(S(=O)(=O)Nc2ccccn2)cc1)c1cccc2ccccc12 | 50.6
11 | O=C1c2ccc(Cl)cc2C(=O)N1c1ccc(S(=O)(=O)Nc2ccccn2)cc1 | 86.3
12 | Cc1ccc(C(=O)Nc2ccc(S(=O)(=O)Nc3ccccn3)cc2)cc1 | 70.1
13 | Cc1cccc(C(=O)Nc2ccc(S(=O)(=O)Nc3ccccn3)cc2)c1 | 86.3
14 | CC1(c2ccccc2)CC(=O)N(c2ccc(S(=O)(=O)Nc3ccccn3)cc2)C1=O (stereo not drawn) | 70.7
15 | O=C1c2cccc(F)c2C(=O)N1c1ccc(S(=O)(=O)Nc2ccccn2)cc1 | 71.1
16 | Cc1c(C(=O)Nc2ccc(S(=O)(=O)Nc3ccccn3)cc2)cccc1[N+](=O)[O-] | 58.4
17 | O=C(Nc1ccc(S(=O)(=O)Nc2ccccn2)cc1)c1ccccc1-c1ccccc1 | 62.4
18 | Cc1cc(C)c(C(=O)Nc2ccc(S(=O)(=O)N(C)c3ccccn3)cc2)c(C)c1 | 50.7
19 | O=C(Nc1ccc(S(=O)(=O)Nc2ccccn2)cc1)c1cccc(C(F)(F)F)c1 | 70.6
20 | Cc1cc(C)c(C(=O)Nc2ccc(S(=O)(=O)Nc3ccccc3)cc2)c(C)c1 | 60.8
21 | COc1cc(C)ccc1C(=O)Nc1ccc(S(=O)(=O)Nc2ccccn2)cc1 | 64.3
22 | O=C1c2ccccc2C(=O)N1c1ccc(S(=O)(=O)Nc2ccccn2)cc1 | 67.7
23 | O=C(Nc1ccc(S(=O)(=O)Nc2ccccn2)cc1)c1cccc(Cl)c1 | 64.5
24 | O=C1C(c2ccccc2)C(c2ccccc2)C(=O)N1c1ccc(S(=O)(=O)Nc2ccccn2)cc1 (stereo not drawn) | 68.7
25 | O=C1CC(c2ccccc2)C(=O)N1c1ccc(S(=O)(=O)Nc2ccccn2)cc1 (stereo not drawn) | 63.3
26 | O=C(Nc1ccc(S(=O)(=O)Nc2ccccn2)cc1)c1ccc2c(c1)CCCC2 | 57.4
27 | O=C(Nc1ccc(S(=O)(=O)Nc2ccccn2)cc1)c1cccc(-c2ccccc2)c1 | 63.1
28 | Cc1ccc(C(=O)Nc2ccc(S(=O)(=O)Nc3ccccn3)cc2)c2ccccc12 | 44.9
